# Rab9 promoter act – activates the Rab9 promoter | Huh7 Rab9 promoter-luciferase reporter, luminescence, 24 h | Potency, µM (doses to about 9.22 µM), for inactives: at the top dose activation, negative = inhibition, hits mostly activators | actives 2.8% (n = 320,000) | AID 485297; note: % of control where 0% means no effect; nearly all actives have a fitted effect of over 60% in size
#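 Luminescence from Amplite-detected luciferase (10 minutes, ambient) reports Rab9 promoter activation. Before that, stable Rab9-luciferase Huh7 cells (1500/well, reduced-serum OP-MEM I plus 10% FBS) were exposed to compound for 24 hours at 37C.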
# ELG1 genotox – genotoxicity induction in ELG1-luciferase HEK293T cells | AID 504466 | Potency, µM (series often up to 46 µM), for the others: at the top dose activity change, positive = activation, hits mostly activators | actives 1.3% (n = 330,000) | HEK293T ELG1-luciferase reporter, luminescence, 16 h; note: % of control where 0% means no effect; nearly all actives have a fitted effect of over 60% in size
#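 Step 1: seed 2,000 HEK293T ELG1-luciferase cells per well. Step 2: add compound or DMSO, incubate 16 hr at 37 °C. Step 3: ONE-Glo, 30 min at room temperature, read luminescence.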
# SMN2 splice enh – SMN2 splice variant enhancement; HEK293 SMN2-luciferase splicing reporter, luminescence, 30-36 h; Potency, µM (titrated, usually from 46.1 µM), inactives show at the highest dose activity change, positive = activation, usual class: activators; actives 2.8% (n = 210,000); AID 1458; note: % of control where 0% means no effect; nearly all actives have a fitted effect of over 55% in size
#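 HEK293 cells carry an SMN2 […]–luciferase reporter in which exon 7 inclusion puts luciferase in frame. Cells were plated 10-12 h before compound addition, then incubated 30-36 h at 37C. ONE-Glo luminescence was read; sodium butyrate at 4.5 mM final served as control.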
# KinaseGlo FLuc – Kinase-Glo luciferase inhibition (counter-screen). Q27757. actives 0.28% (n = 200,000). Potency, µM (series often up to 38.3 µM), without a hit: top-dose activity change, negative = inhibition, actives largely listed as inhibitors. Kinase-Glo luciferase, ATP luminescence, 8 min. AID 1379; note: % is set by controls: 0 for no effect and ±100 for the full control effect; nearly all actives have a fitted effect of over 60% in size
#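 Kinase-Glo luciferase light output from ATP and luciferin was measured with 10 uM ATP, within the enzyme's linear range. Buffer: 50 mM imidazole pH 7.2, 50 mM KCl, 7 mM MgCl2, 0.01% Tween 20, 0.05% BSA; luminescence read after 8 min at ambient temperature.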
# NPC1 promoter act – activates the NPC1 promoter; actives 2.4% (n = 320,000); AID 485313; Potency, µM (highest dose often 9.22 µM), inactives show top-dose activation, hits mostly activators; Huh7 NPC1 promoter luciferase reporter, 24 h; note: % of control where 0% means no effect; nearly all actives have a fitted effect of over 60% in size
#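 Huh7 cells stably carrying NPC1 promoter–luciferase, plated in Opti-MEM with 10% FBS for 2 h, were exposed to compound in DMSO for 24 h at 37 °C; luciferase reagent was added for 10 min and luminescence read.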
# FLuc counter – inhibits or activates purified firefly luciferase, miR-21 counter-screen; purified FLuc, Km substrates, luminescence inhibition; Potency, µM (titrated, usually from 57.5 µM), for inactives: top-dose activity change, negative = inhibition, actives largely listed as inhibitors; actives 6.9% (n = 360,000);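 note: plate controls were vehicle for no effect and reference inhibitor for full effect; nearly all actives have a fitted effect of over 55% in size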
# Target sequence (P08659 whole entry, looked up): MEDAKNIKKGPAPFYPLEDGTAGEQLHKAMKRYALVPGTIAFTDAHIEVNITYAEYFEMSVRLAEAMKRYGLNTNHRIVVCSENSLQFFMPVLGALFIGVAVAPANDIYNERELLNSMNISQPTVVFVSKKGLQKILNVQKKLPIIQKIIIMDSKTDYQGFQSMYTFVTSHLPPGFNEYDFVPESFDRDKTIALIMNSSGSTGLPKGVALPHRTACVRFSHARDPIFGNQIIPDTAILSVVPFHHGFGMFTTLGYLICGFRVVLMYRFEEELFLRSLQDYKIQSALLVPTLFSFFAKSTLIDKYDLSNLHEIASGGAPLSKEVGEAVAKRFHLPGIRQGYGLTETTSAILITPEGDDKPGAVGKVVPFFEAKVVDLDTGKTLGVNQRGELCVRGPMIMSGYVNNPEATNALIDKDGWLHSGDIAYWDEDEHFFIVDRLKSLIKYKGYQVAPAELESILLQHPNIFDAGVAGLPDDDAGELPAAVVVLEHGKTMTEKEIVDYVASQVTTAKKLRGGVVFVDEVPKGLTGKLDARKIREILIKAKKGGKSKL
#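 Purified P. pyralis luciferase, 10 nM final, with Km-level 10 uM D-luciferin and 10 uM ATP in 50 mM Tris acetate pH 7.5, 10 mM Mg acetate, 0.01% Tween-20, 0.05% BSA; 6-point qHTS titration about 60 µM downward; luminescence read.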
# * hit, by the source's call; u = inconclusive; x = not tested or not shown; [ ] = dose if it differs, or a comment. The list is not random: actives were taken first. Their share in the collection is about 7.5%. Calls come from the whole dose curve; as a rule, active = well fitted curve in the direction sought with a large enough effect; inconclusive = small, poorly fitted or top-dose-only effect, or another doubt; inactive = no such curve, though single readings can be large; an effect the other way counts as inactive or inconclusive. Potency is the fitted concentration of half-maximal effect.
SMILES,Rab9 promoter act,ELG1 genotox,SMN2 splice enh,KinaseGlo FLuc,NPC1 promoter act,FLuc counter
CCc1cccc(C)c1NC(=O)c1cc(S(=O)(=O)N2CCN(c3ccccc3)CC2)ccc1F,x,x,x,x,x,-2.8%
Cc1ccc(CNC(=O)C2CCCN(c3nc4ccccc4n4cccc34)C2)cc1 (stereo not drawn),x,x,x,x,x,-4.2%
CC(C)(O)C(=O)N=Nc1c(O)[nH]c2ccccc12,u,u,u,-10.9%,u,u
Cn1c(-c2ccc(Br)o2)nc2cc(Br)ccc21,1.12µM*,u,14.1µM*,-26.6%,1.41µM*,1.9µM*
CC1CCCN(c2ccc(C(=O)NCc3cccs3)cn2)C1 (stereo not drawn),u,u,12.6µM*,-3.4%,u,19µM*
CCOC(=O)Cn1c(=O)n(CC2CCCO2)c2nc(-c3cc(OC)ccc3OC)nc(C(N)=O)c21 (stereo not drawn),x,x,x,x,x,-3.6%
Cc1cc(C)cc(-n2ccn3c(CC(C)(C)CC(=O)O)nnc3c2=O)c1,x,x,-3.6%,x,x,-5.2%
CCc1ccc(OCC(=O)O/N=C(\N)c2ccccn2)cc1,3.16µM*,7.3µM*,x,x,3.16µM*,9.53µM*
Cc1sc2nc(-c3cccs3)oc(=O)c2c1C,-2.3%,3.4%,x,x,15.0%,10.7µM*
CCC(=O)N1CCN(c2nc3ccccc3s2)CC1,3.16µM*,6.2%,2.4%,-4.4%,u,16.9µM*
CCOc1ccc(NC(=O)CC2C(=O)N(c3ccc(C)cc3)C(=O)N2CCC2=CCCCC2)cc1 (stereo not drawn),x,x,19.0%,x,x,-0.8%
O=C(NCc1ccccc1)c1cccc(COc2ccccc2Cl)c1,1.78µM*,u,12.6µM*,2.3%,1.78µM*,15.1µM*
COc1ccccc1-n1c(=O)oc2ccc(Cl)cc2c1=O,3.6%,5.7%,x,-3.3%,u,13.5µM*
CCOc1ccccc1CNc1ncnc2onc(-c3ccc(F)cc3)c12,x,x,x,x,x,-10.0%
CCc1nnc(SCC(=O)Nc2ccc(N3CCOCC3)cc2)n1C,6.2%,9.4%,x,x,-0.9%,21.3µM*
COc1ccc(OC)c(NC(=O)[C@@H]2CCCN2C(=O)c2cccs2)c1,-1.7%,9.6%,5.62µM*,-3.7%,-1.7%,0.7%
CC(C)c1ccc(NC(=O)N(CCc2nc3ccccc3[nH]2)C2CCCC2)cc1,3.9%,2.5%,-2.8%,-0.3%,6.9%,7.57µM*
O=C(Nc1ccc(NC(=O)c2ccco2)cc1)c1ccco1,5.5%,15.9%,x,x,7.0%,0.8%
C/C(=N\NC(=O)c1ccc2c(c1)OCO2)c1ccco1,0.794µM*,14.1%,12.6µM*,u,u,9.53µM*
O=C(COc1ccc2ccccc2c1Br)N1CCCC1,u,u,x,x,18.9%,u
Cn1c2ccccc2c(=O)c2ccc(C#CC3(O)CCCCC3)cc21,0.316µM*,u,x,x,0.316µM*,0.379µM*
CCN1CCN(c2ncnc3c2cnn3-c2ccc(C)cc2)CC1,x,x,x,x,x,10.7µM*
O=C1c2cccnc2C(=O)N1c1cccc(-c2nc3ccccc3o2)c1,-7.1%,2.6%,1.5%,-1.7%,0.6%,3.79µM*
CCCCOc1ccc(C(=O)Nc2ccncc2)cc1,-26.3%,13µM*,-112.4%,-2.7%,-18.3%,u
CCOc1cc(/C=C2/C(=N)N3C(=NC2=O)SN=C3S(C)(=O)=O)ccc1OS(=O)(=O)c1ccccc1,4.9%,4.8%,x,x,-0.5%,u
SMILES,Rab9 promoter act,ELG1 genotox,SMN2 splice enh,KinaseGlo FLuc,NPC1 promoter act,FLuc counter
Cc1ccc(-n2nnc(-c3ccnc4ccccc34)n2)cc1,4.47µM*,13µM*,x,x,3.16µM*,1.9µM*
Cc1ccn2c(C(=O)c3ccc(Cl)cc3)cnc2c1,1.41µM*,1.16µM*,21.9%,-10.3%,3.55µM*,2.13µM*
CCN(CC)S(=O)(=O)c1cc(C(=O)Oc2cccc(-c3cnc4ccccc4n3)c2)ccc1OC,u,9.8%,12.6µM*,-1.6%,u,-17.1%
O=C(c1cc(-c2ccco2)nc2ccccc12)N1CCN(c2ccc(F)cc2)CC1,8.6%,-8.2%,4.9%,-0.3%,-0.7%,19µM*
CCOC(=O)c1c(NC(=O)c2cc(=O)c3c(C)cc(C)cc3o2)sc(C)c1C,x,x,4.4%,x,x,-1.3%
Cc1cc(C(=O)COC(=O)c2ccc3c(c2)NC(=O)CS3)c(C)n1CC1CCCO1 (stereo not drawn),-4.2%,-1.0%,-13.2%,2.3%,-4.7%,15.1µM*
CCN(C(=O)COC(=O)c1cc(-c2ccc3cc(OC)ccc3c2)nc2ccccc12)C1CCS(=O)(=O)C1 (stereo not drawn),0.355µM*,12.3%,u,-16.2%,0.891µM*,0.849µM*
COC(=O)CCCCCCCCC(=O)Nc1nc2ccccc2s1,-0.9%,-1.9%,22.2%,-2.5%,-0.7%,-1.8%
O=C(COC(=O)c1ccncc1)c1ccc(Br)cc1,-4.4%,-1.5%,x,-1.4%,-0.8%,7.57µM*
O=C(CSc1nnc(-c2ccccc2Cl)o1)N1CCOCC1,3.55µM*,u,x,x,2.24µM*,19µM*
Cc1ccc(Cn2ccc(-c3cnc(-c4ccccc4)s3)n2)cc1,u,u,-43.1%,17.2%,u,10.7µM*
O=c1c2sc3ccccc3c2n(Cc2cccc(C(F)(F)F)c2)c(=O)n1Cc1ccc(F)cc1,x,x,3.8%,x,x,1.1%
COc1ccc(OC)c2sc(N3CCN(C(=O)C(C)(C)C)CC3)nc12,x,x,x,x,x,13.5µM*
Cc1cccc(NC(=O)Cn2c(=O)n(Cc3nc(-c4ccccc4)no3)c(=O)c3ccccc32)c1,x,x,x,x,x,-10.2%
Cc1c2ccccc2nc2c(F)c(N(C)C)c(F)c(F)c12,u,u,u,-1.1%,20.9%,9.53µM*
Cn1cc(-c2cc3n(n2)CCC(=O)N3CCCC(=O)NCc2ccc(F)cc2)c2ccccc21,x,x,x,x,x,0.1%
O=C1OC(c2ccc(F)cc2)=C/C1=C\c1ccc(O)cc1,13.5%,1.3%,x,x,7.7%,10.7µM*
COc1cccc([C@@H]2Oc3ccc(Br)cc3C[C@H]2OC(=O)Nc2cc(OC)c(OC)c(OC)c2)c1,x,x,-9.0%,1.4%,x,x
COc1ccccc1CNC(=O)CSc1ncc(S(=O)(=O)c2ccc(C)c(Cl)c2)c(=O)[nH]1,x,x,x,x,x,13.5µM*
O=C(NCc1cccs1)c1ccncc1,2.8%,-2.8%,4.0%,4.2%,-1.3%,1.3%
O=C(Cc1ccc(-c2ccccc2)cc1)OCC(=O)N1CCCC1=O,16.7%,0.0%,1.5%,1.9%,-0.7%,21.3µM*
Cc1c(NC(=O)C(C)(C)Oc2ccc(Cl)cc2)cccc1-c1nc2ccccc2o1,x,x,-31.6%,x,x,u
CCn1c(C)nnc1SCC(=O)Nc1ccc(N2CCOCC2)cc1,4.2%,1.0%,x,x,2.4%,u
